Laboratory results from PubChem BioAssay AID463173 (ICCB-Longwood Screening Facility, Harvard Medical School, 2010).
Screen size: about 52,000 compounds; about 4,300 (8.3%) were called active. The list comes from a sample in which actives are over-represented; it also holds similar structures and randomly drawn compounds. Values without a mark were called inactive. Cut-off read from the data, not from the text of the source: active = survival mostly below about 52% (no sharp cut-off); inactive = mostly above about 56%.

Each compound was assayed on DeltatarO mutant (assay: growth inhibition of S. aureus wild type versus tarO mutant, primary screen, teichoic acid synthesis inhibitors, RN4220, OD600 (AID 463173)). Conditions: OD600, 18 h, stronger effect = lower value, screened at 18.75 µg/mL (by protocol).

Row | Structure (SMILES) | survival
1 | COc1ccc(NC(=O)Cn2c(=O)n(-c3ccc(C)c(C)c3)c(=O)c3c4c(sc32)CCCCC4)cc1Cl | 76%
2 | CCSc1nc(-c2ccccc2F)nc2c1Cc1c(CO)cnc(C)c1O2 | 52% (active)
3 | CCc1ccccc1NC(=O)c1nn(-c2ccc(C)cc2)c(=O)c2c1c1ccccc1n2C | 140%
4 | COc1ccc(NC(=O)CCCc2nc(-c3ccco3)no2)c(OC)c1 | 107%
5 | C/C=N/NC(=O)c1ccccc1 | 93%
6 | O=C(Nc1ccc(S(=O)(=O)N2CCCCC2)cc1)C(F)(F)F | 58% (active)
7 | CCn1c(=O)c2cc(C(=O)NCCc3ccc(OC)c(OC)c3)sc2c2ccccc21 | 42% (active)
8 | CCC(=O)N1CCc2cc(Br)cc(S(=O)(=O)CCC(=O)N3CCN(c4ccccc4F)CC3)c21 | 80%
9 | Cc1oc(-c2ccccc2Cl)nc1CS(=O)(=O)CC(=O)NC(C)CCc1ccccc1 (stereo unspecified) | 76%
10 | Cc1ccc(C)c(N2CCN(c3nc4ccccc4n4c(C)nnc34)CC2)c1 | 77%
11 | COc1ccc(CCN2C(=O)N(c3ccc(F)cc3)C(=O)C2CC(=O)Nc2ccc(OC)cc2)cc1 (stereo unspecified) | 67%
12 | CCOc1ccc(-n2nc(CO)c(C(=O)NCc3cccs3)n2)cc1 | 40% (active)
13 | O=C(CSc1nnc(-c2ccc(Cl)cc2)o1)Nc1ccc(F)cc1 | 69%
14 | O=C(C1CCN(S(=O)(=O)c2ccc(Br)s2)CC1)N1CCN(c2ccc(F)cc2)CC1 | 87%
15 | CCc1ccc(C(=O)c2cn(CC(=O)Nc3ccc4c(c3)OCCO4)c3ccc(C)cc3c2=O)cc1 | 57% (active)
16 | COc1ccc(C(=O)Nc2ccccc2)cc1S(=O)(=O)Nc1ccc(Br)cc1 | 78%
17 | Cc1nn(C)c2c1c(C(F)(F)F)cc(=O)n2C(C)C(=O)NCCc1ccc(Cl)cc1 (stereo unspecified) | 81%
18 | CCN1CCN(CCCNC(=O)c2cc3c(=O)n(CC)c4ccccc4c3s2)CC1 | 97%
19 | COc1ccc(CCNC(=O)c2cc(Sc3cccc(Cl)c3)nc3ccccc23)cc1OC | 89%
20 | O=C(NCCc1ccc(Cl)cc1)c1ccc2c(c1)N(Cc1ccc(Cl)cc1)C(=O)CS2 | 50%
21 | Cc1ccc2nc(-c3ccc(NC(=O)C(F)(F)F)cc3)sc2c1 | 98%
22 | CCCCN(CC)CCCNC(=O)c1nn(-c2ccc(OC)cc2)c(=O)c2c1c1ccccc1n2C | 123%

Row | Structure (SMILES) | survival
23 | Cc1ccc(Cl)cc1N1CCN(C(=O)c2c(C)oc3ncnc(N4CCCCC4)c23)CC1 | -4% (active)
24 | O=C(Nc1c(C(=O)Nc2cccc(F)c2)oc2ccccc12)c1cc2ccccc2o1 | 35% (active)
25 | Cc1ccccc1CNC(=O)Nc1ccc2c(c1)N(C)C(=O)c1ccccc1S2 | 63% (active)
26 | COC(=O)c1ccc(CN(Cc2ccc(OC)c(OC)c2)S(=O)(=O)c2cc(C(=O)Nc3cccc(C)c3)ccc2F)cc1 | 86%
27 | O=C(Nc1nnc(S(=O)(=O)N2CCCC2)s1)c1ccccc1Br | 36% (active)
28 | CCOc1ccccc1NC(=O)CSc1nc2ccccc2nc1N1CCOCC1 | 4% (active)
29 | CCOC(=O)Cn1c(=O)oc2cc(S(=O)(=O)N3CCN(c4ccc(F)cc4)CC3)ccc21 | 117%
30 | CSc1nc2c([nH]c3ccccc32)c(=O)n1-c1ccc(C)cc1 | 87%
31 | COc1ccc(-c2noc(N3CCN(c4cccc(C)c4C)CC3)n2)cc1OC | 94%
32 | CC(C)OC(=O)CSc1n[nH]c(-c2cccnc2)n1 | 108%
33 | Cc1cccc(NC(=O)c2cc(S(=O)(=O)N3CCc4ccccc43)ccc2F)c1C | 65%
34 | CCc1ccc(NC(=O)CCCc2nc(-c3ccco3)no2)cc1 | 81%
35 | CCOc1ccc(S(=O)(=O)Nc2cccc(-c3ccc(N4CCC(C)CC4)nn3)c2)cc1 | 86%
36 | CCc1cc(C(=O)Nc2c(C)nn(Cc3ccccc3Cl)c2C)no1 | 69%
37 | O=C(CSc1nnc2scc(-c3ccc(Cl)cc3)n12)Nc1ccc(F)cc1 | 57%
38 | CCCC(=O)Oc1ccc2ccc(=O)oc2c1 | 89%
39 | CCOc1ccc(/C=C/C(=O)NCc2ccco2)cc1OC | 83%
40 | CC(C(=O)NCc1ccco1)N1CCN(C)CC1 (stereo unspecified) | 95%
41 | COc1cccc(COC(=O)c2ccc(-c3nnn(Cc4ccccc4)n3)cc2)c1 | 126%
42 | CCOc1ccc2c(c1)NC(c1cccs1)=NC(c1ccc(F)cc1)=N2 | 50%
43 | CCCCNC(=O)C1CCN(S(=O)(=O)c2cc(Br)cc3c2N(C(=O)CC)CC3)CC1 | 90%
44 | COc1cccc(-c2nc3c(C#N)c[nH]n3c2NC2CCC(C)CC2)c1 (stereo unspecified) | 29% (active)

Row | Structure (SMILES) | survival
45 | COc1ccc(N2C(=O)CSC23C(=O)N(CC(=O)NCCc2ccccc2)c2ccccc23)cc1 (stereo unspecified) | 94%
46 | Cc1ccc(OCC(=O)Nc2nnc(S(=O)(=O)N3c4ccccc4CC3C)s2)cc1 (stereo unspecified) | 34% (active)
47 | COc1ccc(-n2c(SC)nc3sc4c(c3c2=O)CCN(C(C)=O)C4)cc1 | 127%
48 | O=C1OC(Nc2ccccn2)c2ccccc21 (stereo unspecified) | 42%
49 | COCc1cc(C)nc2c1C(=O)NC(c1ccc(Br)cc1)N2Cc1ccccc1 (stereo unspecified) | 69%
50 | Cc1[nH]n(-c2ccc(Cl)cc2)c(=O)c1C(=O)c1ccccc1 | 40% (active)
51 | Cn1c(=O)c2c(c3ccccc31)OC(=O)CC2c1cccc(F)c1 (stereo unspecified) | 59%
52 | COc1ccc(C(=O)/C=C/c2cn(CC(O)CN3CCc4ccccc43)c3ccccc23)cc1 (stereo unspecified) | 58%
53 | COc1cc(OC)c(Nc2nc3ccccc3nc2-n2nc(C)cc2C)cc1Cl | 97%
54 | COc1cc(C(=O)N2CCC(c3nc4ccccc4s3)CC2)cc(OC)c1OC | 74%
55 | Cc1cc(C)c(NC(=O)C2CCN(C(=O)N3CC(C)Oc4ccc(Cl)cc43)CC2)c(C)c1 (stereo unspecified) | 56%
56 | Cc1cc(C)n2nc(-c3ccccc3)cc2n1 | 97%
57 | Cc1nnnn1CCC(=O)NC(C)c1ccccc1 (stereo unspecified) | 84%
58 | COc1ccccc1CNC(=O)C1CCN(S(=O)(=O)c2ccc3c(c2)CCCN3C(C)=O)CC1 | 83%
59 | Fc1ccc(Nc2nc(SCc3cccc(Cl)c3)nc3ccccc23)cc1 | 70%
60 | Cc1ccc(S(=O)(=O)c2nnn3c2nc(NC2CCCCC2)c2sccc23)cc1C | 35% (active)
61 | Cc1cccc(OCc2cc(=O)n3c(-c4ccccc4)csc3n2)c1C | 77%
62 | CCN(CC)C(=O)Cn1c(=O)n(Cc2ccc(C(=O)NCc3ccccc3Cl)cc2)c(=O)c2ccccc21 | 115%
63 | O=C(NCc1ccccc1Cl)c1ccc2c(c1)NC(=O)C(CS(=O)(=O)Cc1ccc(F)cc1Cl)N2 (stereo unspecified) | 81%
64 | CCOC(=O)c1c(C)[nH]c(C)c1S(=O)(=O)N1CCCC(C(=O)NCc2cccc(C)c2)C1 (stereo unspecified) | 88%
65 | CC(C)c1nc2ccccn2c1NC1CCCCC1 | 102%
66 | Cc1ccc(S(=O)(=O)c2nc(-c3ccc(F)cc3)oc2SCC(=O)c2ccccc2)cc1 | 47% (active)
